8 compounds from PubChem BioAssay (NCI) can be followed below.

Each structure is given as a SMILES string. About 83,000 compounds went through this panel and 20% of them were active in at least one assay; those are over-represented in the sample as a whole.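 Results are percent growth after 48 hours of single-concentration exposure. 100 means growth as in untreated cells, lower positive values show inhibition; negative values down to -100 show cell death.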 Unmarked numbers belong to inactive results. Activity calls are given as the source filed them. The calls were made as follows: active = growth percent below 10; inactive = the rest.

Holding throughout (assay): NCI-60 one-dose screen, 48 h (100 = growth as untreated, 0 = no growth, -100 = all killed)
What all share (conditions): 10 µM unless noted

Test [1] has as its system NCI-H23 lung.
Test [2] relates to NCI-H226 lung.
Test [3] has as its system NCI-H322M lung.
Test [4] relates to HOP-62 NSCLC.
Test [5] has as its system NCI-H460 lung.
Test [6] concerns HOP-92 NSCLC.
Test [7] concerns NCI-H522 lung.
For test [8], the system named is A549/ATCC NSCLC.
Test [9] deals with 786-0 renal.
The subject of test [10] is COLO 205 colon.
Test [11] relates to DU-145 prostate.
Test [12] relates to K-562 leukemia.
Test [13] relates to MALME-3M melanoma.
For test [14], the system named is MDA-MB-231 breast.
The test system of test [15] is RXF 393 renal.
Test [16] concerns SF-268 CNS.
For test [17], the system named is SF-295 CNS.
The subject of test [18] is SF-539 CNS.
Test [19] concerns M14 melanoma.

Turning to `CN1CCN(c2nc(NCCNc3ccnc4cc(Cl)ccc34)c3ccccc3n2)CC1`, the growth in [1] is 44.9%; in [2], 62%; in test [3] it was 21.3%; in test [4] it was 13.7%; in test [5] it was 11.6%; in test [6], 53%. Moreover, the growth in [7] is -20.2% (active); in test [8], 1.62% (active); in test [9], -33.3% (active); in test [10], -62.6% (active); in test [11], 34.6%; in [12] it was -14.1% (active). Besides, the growth in test [13] was -57.4% (active); in [14], -10.8% (active); in test [15], -35.8% (active); in test [16], 32.6%; in test [17], -38.7% (active); in test [18] it was -78.4% (active). In addition, the growth in test [19] was -63.3% (active).

For the compound `O=C1CC(c2cccc(F)c2)c2c(n[nH]c2-c2ccc(Cl)cc2)N1` (stereo unspecified), the growth in [1] was 80.4%; in test [2] it was 80.7%; in test [3] it was 81.9%; in test [4] it was 65.7%; in test [5], 106%; in [6], 83.6%. Moreover, the growth was 61.5% in test [7]; 61.4% in [8]; 89.7% in test [9]; 104% in test [10]; 102% in test [11]; 96.4% in [12]. For the same compound, the growth in test [13] was 99.4%; in test [14] it was 80.4%; in test [16], 94.1%; in test [17], 91.8%; in test [18], 91.3%; in test [19] it was 100%.

Take `C=C1C(=O)O[C@H]2[C@H]1CC/C(Cn1cc(-c3cc(C)c(C)cc3C)nn1)=C\CC[C@@]1(C)O[C@@H]21`: the growth in [1] is -61.3% (active); in [2], -65.2% (active); in [3], 68.3%; in test [4] it was 55.7%; in [5], 36.5%; in [6] it was -79% (active). For the same compound, the growth in test [7] is -64.2% (active); in test [8] it was 26%; in [9], -77.5% (active); in test [10] it was -70.5% (active); in test [11], -100% (active); in test [12], -10.7% (active). Also, the growth in test [13] was -79.8% (active); in test [14] it was -73.7% (active); in test [16], -54.5% (active); in [17], 59.8%; in test [18], -82.9% (active); in test [19] it was -57.3% (active).

Take `N#CC(C#N)=NO`: the growth is 92.7% in test [1]; 94.6% in test [2]; 92.1% in test [3]; 85.8% in test [4]; 108% in [5]; 94% in test [6]. In addition, the growth was 75% in test [7]; 73.4% in test [8]; 99.5% in test [9]; 113% in test [10]; 111% in test [11]; 108% in [12]. Moreover, the growth is 99% in test [13]; 108% in test [14]; 105% in [15]; 100% in [16]; 101% in [17]; 99.8% in test [18]. Further, the growth in [19] is 110%.

Regarding `COc1ccc(-c2nc(N)ncc2Oc2ccccc2OC)c(O)c1`, the growth in test [1] is 38.8%; in [2], 73.5%; in [3], 50.5%; in test [4] it was 27.9%; in [5] it was 16.4%; in [6], 49.2%. Moreover, the growth in [7] was 28.7%; in test [8], 35.7%; in test [9], 37%; in test [10], 2.73% (active); in test [11] it was 34.9%; in test [12], 12.2%. The growth in [13] is 48%; in test [14] it was 51.9%; in test [16], 46.3%; in [17], -0.599% (active); in test [18], 8.99% (active); in [19] it was 12.5%.

With `CCN1/C(=C/C=C/c2n(-c3ccccc3)c3ccc(-c4nc5ccccc5s4)cc3[n+]2CC)N(c2ccccc2)c2ccc(-c3nc4ccccc4s3)cc21`, the growth in test [1] was -0.899% (active); in test [2], 0.213% (active); in test [3] it was 14.5%; in test [4], -7.25% (active); in test [5] it was -1.59% (active); in [6], 1.91% (active). In addition, the growth in test [7] was -0.409% (active); in test [8], 3.13% (active); in test [9], 3.99% (active); in test [10], -5.05% (active); in test [11], -47.9% (active); in test [12], 10.2%. Moreover, the growth in test [13] is -44.5% (active); in test [14], 16.9%; in test [16], 9.74% (active); in test [17], -30.4% (active); in test [18] it was -13.7% (active); in test [19] it was -11.2% (active).

For the compound `ClCc1ccc(-c2ccc(Cn3cnc4c(Cl)nc(Cl)nc43)cc2)cc1`, the growth is 29.8% in [1]; 68.3% in test [2]; 48.4% in test [3]; -15.9% (active) in [4]; 7.18% (active) in test [5]; -77.9% (active) in test [6]. For the same compound, the growth in test [7] was -20.6% (active); in test [8], -41.5% (active); in test [9] it was 13.2%; in [10], 35.3%; in test [11], -93.4% (active); in test [12], 9.48% (active). Also, the growth in [13] was -20% (active); in test [14] it was -37.7% (active); in [16] it was -13.5% (active); in test [17] it was -74.2% (active); in test [18], -86.9% (active); in test [19], 48.3%.

`CC(C)[C@@H]1CC[C@]2(CO2)[C@@H]2C(=O)OCC(C(=O)O)=C[C@H]21`: the growth was -18.4% (active) in test [1]; 25.5% in test [2]; 8.82% (active) in test [3]; 5.26% (active) in test [4]; 7.86% (active) in test [5]; -11.9% (active) in [6]. For the same compound, the growth is -45.8% (active) in [7]; 15.5% in test [8]; 11.6% in test [9]; 1.78% (active) in [10]; 7.04% (active) in [11]; 7.2% (active) in [12]. Moreover, the growth in [13] is -3.58% (active); in [14], 9.95% (active); in [16], 1.21% (active); in test [17] it was 22.2%; in [18], 6.83% (active); in [19], -48.5% (active).
